The list is not random: actives were taken first. Their share in the collection is about 1.1%.
HTR5A inv ag = HTR5A inverse agonism, opioid heterodimer counter-screen | 340,000 compounds, 0.083% hits | P47898 | inhibition, % at 9.3 µM | HTR5A cell line, luminescence; in the data active = inhibition mostly above about 23%, no sharp cut-off; inactive = mostly below about 18%;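 also: 0% = cells with DMSO and 100% = no-cell wells with DMSO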
Target sequence (P47898 whole entry, looked up): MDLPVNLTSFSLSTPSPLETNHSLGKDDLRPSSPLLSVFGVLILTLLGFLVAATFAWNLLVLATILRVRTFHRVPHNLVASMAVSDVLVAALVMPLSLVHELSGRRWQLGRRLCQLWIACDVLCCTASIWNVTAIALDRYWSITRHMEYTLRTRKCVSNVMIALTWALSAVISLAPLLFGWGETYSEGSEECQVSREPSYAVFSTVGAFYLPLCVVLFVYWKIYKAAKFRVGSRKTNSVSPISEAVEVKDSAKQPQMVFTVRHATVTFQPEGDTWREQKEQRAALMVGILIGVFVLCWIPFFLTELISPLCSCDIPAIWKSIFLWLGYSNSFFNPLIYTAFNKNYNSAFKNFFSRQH
MOR-DOR inv ag = mu-delta opioid heterodimer inverse agonism | P35372+P41143 | cell-based MOR-DOR heterodimer luminescence | inhibition, % at 9.3 µM | 340,000 compounds, 0.21% hits; in the data active = inhibition above about 22%, passing the limit was not always enough;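 also: 0% = cells with DMSO and 100% = wells without cells with DMSO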
MOR-DOR ag = agonists of human mu-delta opioid receptor heterodimerization; cells, OPRM1-OPRD1 heterodimerization, luminescence; activation, % at 9.3 µM; 340,000 compounds, 0.3% hits; AID 504326; in the data active = activation above about 18%;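 also: 0% = vehicle-treated cells and 100% = reference agonist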
HTR5A ag ctr = HTR5A agonism, opioid heterodimer counter-screen | 340,000 compounds, 0.61% hits | P47898 | AID 504692 | HTR5A agonist assay, luminescence, cell-based | activation, % at 9.3 µM; in the data active = activation mostly above about 9.5%, no sharp cut-off; inactive = mostly below about 7.6%;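 also: 0% = cells with vehicle only and 100% = reference agonist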
* = called active by the depositor.

CN(C)c1ccc(N=Nc2ccc(S(N)(=O)=O)cc2)cc1 was read as HTR5A inv ag 25.6, MOR-DOR inv ag 4.9, MOR-DOR ag -0.9 and HTR5A ag ctr -10.6.
Cc1cccc2c1NC(=O)C2(c1ccc(O)cc1)c1ccc(O)cc1 was read as HTR5A inv ag -106.8, MOR-DOR inv ag inactive, MOR-DOR ag 123.9* and HTR5A ag ctr 44.0*.
`Cc1nc(SCC(=O)NNC(=O)c2ccc(F)cc2)c2ccccc2n1` gave HTR5A inv ag -31.4, MOR-DOR inv ag 8.4, MOR-DOR ag -2.0 and HTR5A ag ctr 12.8*.
For N#CCCN(C(=O)COC(=O)CCc1nc2ccccc2c(=O)[nH]1)c1ccc(F)cc1 the results were HTR5A inv ag -38.1, MOR-DOR inv ag 6.6, MOR-DOR ag -1.2 and HTR5A ag ctr 10.5*.
`CC(=O)n1cc(N(C(=O)CCl)c2ccccc2)c2ccccc21` gave HTR5A inv ag 4.9, MOR-DOR inv ag -333.7, MOR-DOR ag 65.2* and HTR5A ag ctr 56.7*.
For COc1ccc2c(c1)C(O)C(CO)C(C(=O)O)C2 (stereo not drawn) the results were HTR5A inv ag 4.6, MOR-DOR inv ag 17.1, MOR-DOR ag -3.5 and HTR5A ag ctr -1.2.
For Nc1nonc1C(=O)N/N=C/c1ccncc1 the results were HTR5A inv ag -26.9, MOR-DOR inv ag -2.1, MOR-DOR ag 0.4 and HTR5A ag ctr 10.9*.
For O=C(CCNS(=O)(=O)c1ccc(Cl)cc1)N1CCCCCC1 the results were HTR5A inv ag -0.2, MOR-DOR inv ag 8.9, MOR-DOR ag -1.7 and HTR5A ag ctr -0.1.
For CC1CC(C)(C)NC(=S)N1CCC(=O)N1CCN(c2ccccc2)CC1 (stereo not drawn) the results were HTR5A inv ag 6.8, MOR-DOR inv ag 11.1, MOR-DOR ag -2.5 and HTR5A ag ctr -1.8.
Screening O=C(CNc1ccccc1)N/N=C/c1c[nH]c2ccccc12 returned HTR5A inv ag -30.4, MOR-DOR inv ag 5.2, MOR-DOR ag -1.1 and HTR5A ag ctr 12.7*.
For COc1ccc(C(=O)NC2CCCCCC2)cc1S(=O)(=O)N1CCCC1 the results were HTR5A inv ag 10.7, MOR-DOR inv ag 11.5, MOR-DOR ag -2.4 and HTR5A ag ctr -4.3.
Screening COC(=O)c1ccccc1NC(=O)Nc1cc(C(C)(C)C)on1 returned HTR5A inv ag -4.2, MOR-DOR inv ag 5.8, MOR-DOR ag -1.0 and HTR5A ag ctr 1.1.
Screening COc1ccc(C2c3ccc(O)cc3Oc3ncn4nc(-c5ccccn5)nc4c32)cc1 (stereo not drawn) returned HTR5A inv ag -17.0, MOR-DOR inv ag -79.9, MOR-DOR ag 15.7 and HTR5A ag ctr 12.4*.
For O=C(CCCCCN1C(=O)c2ccccc2C1=O)Nc1ccc(C(=O)O)cc1 the results were HTR5A inv ag -3.8, MOR-DOR inv ag 9.4, MOR-DOR ag -1.6 and HTR5A ag ctr 1.0.
For CC(=O)c1cccc(NC(=O)c2cc(-c3ccc(F)cc3)on2)c1 the results were HTR5A inv ag 6.7, MOR-DOR inv ag 2.6, MOR-DOR ag -0.5 and HTR5A ag ctr 10.3*.
For O=C1Nc2ccccc2Nc2ccccc21 the results were HTR5A inv ag -3.5, MOR-DOR inv ag 15.5, MOR-DOR ag -3.2 and HTR5A ag ctr 0.9.
Screening CN(C)C(CNC(=O)c1ccc(S(=O)(=O)Nc2ccccc2F)cc1)c1ccccc1 (stereo not drawn) returned HTR5A inv ag 15.5, MOR-DOR inv ag 14.0, MOR-DOR ag -2.7 and HTR5A ag ctr -1.5.
Screening OCCN=C1CCCc2c1[nH]c1ccc(Cl)cc21 returned HTR5A inv ag -7.2, MOR-DOR inv ag -15.1, MOR-DOR ag 2.9 and HTR5A ag ctr 12.6*.
CCOC(=O)c1sc(N(Cc2ccccc2)C(=O)COC(=O)c2ccccc2O)nc1C was read as HTR5A inv ag -6.7, MOR-DOR inv ag 1.4, MOR-DOR ag -0.2 and HTR5A ag ctr 2.5.
`CCOC(=O)C(=CNc1ccc(NC2=NCC(C)S2)cc1)C(=O)OCC` (stereo not drawn) gave HTR5A inv ag -25.6, MOR-DOR inv ag -18.4, MOR-DOR ag 3.6 and HTR5A ag ctr 9.8*.
`Cc1ccc(S(=O)(=O)Nc2c(NC3CCCCC3)c3ccccc3oc2=O)cc1` gave HTR5A inv ag 3.9, MOR-DOR inv ag -1.5, MOR-DOR ag 0.3 and HTR5A ag ctr 12.8*.
CCOc1cc2[nH]c(=O)n(CCCC(=O)N(C)Cc3ccccc3)c(=O)c2cc1OCC was read as HTR5A inv ag -7.6, MOR-DOR inv ag 15.2, MOR-DOR ag -3.1 and HTR5A ag ctr 2.8.
